A short description of assay [1]: NCI Yeast Anticancer Drug Screen. Data for the rad50 strain (AID 155).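 Also: 0% = growth of vehicle-only cultures of the same strain.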 Particulars: S. cerevisiae rad50 strain growth inhibition, active compounds read high. Put shortly: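 Cells are treated with compound, grown, and their growth is then scored against vehicle-only cultures of the same repair-deficient yeast strain.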
Assay [2] in a line: NCI Yeast Anticancer Drug Screen. Data for the mec2-1 strain (AID 157). Particulars: S. cerevisiae mec2-1 strain, active compounds read high. Put shortly: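 Test agents were screened against the mec2-1 yeast strain, with defined DNA repair or cell cycle alteration. Growth was scored as inhibition against vehicle-only controls.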
The nature of assay [3]: NCI Yeast Anticancer Drug Screen. Data for the sgs1 mgt1 strain (AID 161).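 Also: 0% = growth of cultures given vehicle only.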 Particulars: S. cerevisiae sgs1 mgt1 strain, active compounds read high. Put shortly: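 Test agents were incubated with a DNA-repair-mutant yeast strain. Growth was then read and compared against vehicle-treated controls.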
Assay [4] is described as follows: NCI Yeast Anticancer Drug Screen. Data for the cln2 rad14 strain (AID 165).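 Also: 0% = growth equal to vehicle treated cultures.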 The conditions noted are these: S. cerevisiae cln2 rad14 strain, active compounds read high. Put shortly: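 Growth of compound-exposed yeast (cln2 rad14 genotype) measured and expressed as inhibition relative to vehicle.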
A short description of assay [5]: NCI Yeast Anticancer Drug Screen. Data for the bub3 strain (AID 167). The conditions noted are these: S. cerevisiae bub3 mutant strain, active compounds read high. Put shortly: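 Part of a panel of yeast mutants defective in DNA damage repair or cell cycle regulation. Each strain is grown with compound, and inhibition is calculated relative to solvent-treated cultures.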

The nature of assay [6]: NCI Yeast Anticancer Drug Screen. Data for the mlh1 rad18 strain (AID 175). Particulars: S. cerevisiae mlh1 rad18 strain growth inhibition, active compounds read high. The gist of the method:
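In this whole-cell yeast screen, a strain with altered DNA damage repair is challenged with compound, and its growth is measured against matched vehicle-treated controls.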

The mark [7] stands for this setting: at 5.0 µM (retest, dose inferred, filed as 0.5).
The mark [8] stands for this setting: at 50.0 µM (retest, dose inferred, filed as 5.0).

Compounds without any hit were thinned out: in the full panel of roughly 79,000, 15% have a hit. A number with no mark means an inactive call. Active and inactive are the calls of the source. Rule as the data show it: active = growth inhibition above about 70%; inactive = the rest.

As for `CCN(CC)CCOC(=O)C1C(c2ccccc2)C1(c1ccccc1)c1ccccc1` (configuration not stated), the growth inhibition in assay [1] (setting [7]) was 1%; in assay [1] (setting [8]), 77% (active); in assay [1] (at 50.0 µM) it was 73% (active); in assay [2] (setting [7]), 4%; in assay [2] (setting [8]), 63%; in assay [2] (at 50.0 µM), 62.8%. For the same molecule, the growth inhibition is 8% in assay [3] (setting [7]); 97% (active) in assay [3] (setting [8]); 88.7% (active) in assay [3] (at 50.0 µM); 3% in assay [4] (setting [7]); 60% in assay [4] (setting [8]); 77.3% (active) in assay [4] (at 50.0 µM). Also, the growth inhibition in assay [5] (setting [7]) is 8%; in assay [5] (setting [8]), 85% (active); in assay [5] (at 50.0 µM), 75.2% (active); in assay [6] (setting [7]), 5%; in assay [6] (setting [8]), 96% (active); in assay [6] (at 50.0 µM), 92.8% (active).
Regarding `O=C(Cc1ccccc1)c1ccc(O)c(F)c1`, the growth inhibition is 4% in assay [1] (setting [7]); 79% (active) in assay [1] (setting [8]); 87.3% (active) in assay [1] (at 50.0 µM); 6% in assay [2] (setting [7]); 85% (active) in assay [2] (setting [8]); 77.5% (active) in assay [2] (at 50.0 µM). Also, the growth inhibition in assay [3] (setting [7]) was 6%; in assay [3] (setting [8]), 72% (active); in assay [3] (at 50.0 µM), 80.2% (active); in assay [4] (setting [7]), 4%; in assay [4] (setting [8]), 68%; in assay [4] (at 50.0 µM), 72.4% (active). Moreover, the growth inhibition in assay [5] (setting [7]) is 7%; in assay [5] (setting [8]) it was 88% (active); in assay [5] (at 50.0 µM), 82.5% (active); in assay [6] (setting [7]), 7%; in assay [6] (setting [8]), 84% (active); in assay [6] (at 50.0 µM), 83.7% (active).
For `CCN(C(=O)O)c1ccc(/C=C/c2ccnc3ccccc23)cc1`, the growth inhibition is 4% in assay [1] (setting [7]); 94% (active) in assay [1] (setting [8]); 2.4% in assay [1] (at 50.0 µM); -16% in assay [2] (setting [7]); 96% (active) in assay [2] (setting [8]); -17.9% in assay [2] (at 50.0 µM). The growth inhibition was 5% in assay [3] (setting [7]); 96% (active) in assay [3] (setting [8]); 40.1% in assay [3] (at 50.0 µM); -26% in assay [4] (setting [7]); 91% (active) in assay [4] (setting [8]); -0.1% in assay [4] (at 50.0 µM). The growth inhibition in assay [5] (setting [7]) was -17%; in assay [5] (setting [8]), 95% (active); in assay [5] (at 50.0 µM), 23%; in assay [6] (setting [7]), -7%; in assay [6] (setting [8]) it was 91% (active); in assay [6] (at 50.0 µM) it was 29.4%.
Consider `N#CSCc1ccc(Cl)c(CSC#N)c1`, for which the growth inhibition is 18% in assay [1] (setting [7]); 99% (active) in assay [1] (setting [8]); 99% (active) in assay [1] (at 50.0 µM); 4% in assay [2] (setting [7]); 99% (active) in assay [2] (setting [8]); 99.3% (active) in assay [2] (at 50.0 µM). Besides, the growth inhibition in assay [3] (setting [7]) is 8%; in assay [3] (setting [8]), 99% (active); in assay [3] (at 50.0 µM), 98.8% (active); in assay [4] (setting [7]) it was 10%; in assay [4] (setting [8]) it was 98% (active); in assay [4] (at 50.0 µM) it was 98.2% (active). The growth inhibition in assay [5] (setting [7]) was 16%; in assay [5] (setting [8]), 100% (active); in assay [5] (at 50.0 µM), 98.8% (active); in assay [6] (setting [7]), 10%; in assay [6] (setting [8]), 99% (active); in assay [6] (at 50.0 µM), 99% (active).
In the case of `C=C1CC(c2ccc(OCCCN3C(=O)c4ccccc4C3=O)c(OC)c2)OC1=O` (configuration not stated), the growth inhibition is -9% in assay [1] (setting [7]); 97% (active) in assay [1] (setting [8]); 76.3% (active) in assay [1] (at 50.0 µM); 24% in assay [2] (setting [7]); 91% (active) in assay [2] (setting [8]); 88.2% (active) in assay [2] (at 50.0 µM). The growth inhibition in assay [3] (setting [7]) is 1%; in assay [3] (setting [8]) it was 89% (active); in assay [3] (at 50.0 µM) it was 91% (active); in assay [4] (setting [7]) it was 11%; in assay [4] (setting [8]), 93% (active); in assay [4] (at 50.0 µM) it was 89.2% (active). Also, the growth inhibition is -16% in assay [5] (setting [7]); 95% (active) in assay [5] (setting [8]); 92% (active) in assay [5] (at 50.0 µM); 10% in assay [6] (setting [7]); 97% (active) in assay [6] (setting [8]); 96.8% (active) in assay [6] (at 50.0 µM).
In the case of `COC(=O)CCC(NC(=S)N/N=C/c1ccccn1)C(=O)OC` (configuration not stated), the growth inhibition is -2% in assay [1] (setting [7]); 29% in assay [1] (setting [8]); 72.1% (active) in assay [1] (at 50.0 µM); -54% in assay [2] (setting [7]); 47% in assay [2] (setting [8]); 49.1% in assay [2] (at 50.0 µM). Also, the growth inhibition was -25% in assay [3] (setting [7]); 41% in assay [3] (setting [8]); 57.4% in assay [3] (at 50.0 µM); -11% in assay [4] (setting [7]); 33% in assay [4] (setting [8]); 60.8% in assay [4] (at 50.0 µM). Also, the growth inhibition was -6% in assay [5] (setting [7]); 59% in assay [5] (setting [8]); 71.8% (active) in assay [5] (at 50.0 µM); -30% in assay [6] (setting [7]); 48% in assay [6] (setting [8]); 61.8% in assay [6] (at 50.0 µM).
For the molecule `CCCCCCCCCCCCCC(=O)OCC(O)CO` (configuration not stated), the growth inhibition in assay [1] (setting [7]) was 2%; in assay [1] (setting [8]), 2%; in assay [1] (at 50.0 µM), -2.25%; in assay [2] (setting [7]), 2%; in assay [2] (setting [8]), 28%; in assay [2] (at 50.0 µM) it was 6.1%. Further, the growth inhibition was 4% in assay [3] (setting [7]); 11% in assay [3] (setting [8]); -0.5% in assay [3] (at 50.0 µM); 7% in assay [4] (setting [7]); 10% in assay [4] (setting [8]); 75.3% (active) in assay [4] (at 50.0 µM). The growth inhibition is 1% in assay [5] (setting [7]); 22% in assay [5] (setting [8]); 8.05% in assay [5] (at 50.0 µM); 3% in assay [6] (setting [7]); 12% in assay [6] (setting [8]); 8.55% in assay [6] (at 50.0 µM).
On to `CCNCCNc1cc(O)c2c(c1O)C(=O)c1ccccc1C2=O`, for which the growth inhibition in assay [1] (setting [7]) is 73% (active); in assay [1] (setting [8]) it was 98% (active); in assay [1] (at 50.0 µM) it was 87.2% (active); in assay [2] (setting [7]) it was 92% (active); in assay [2] (setting [8]), 98% (active); in assay [2] (at 50.0 µM) it was 84.9% (active). The growth inhibition was 78% (active) in assay [3] (setting [7]); 98% (active) in assay [3] (setting [8]); 83.5% (active) in assay [3] (at 50.0 µM); 30% in assay [4] (setting [7]); 83% (active) in assay [4] (setting [8]); 67.8% in assay [4] (at 50.0 µM). In addition, the growth inhibition in assay [5] (setting [7]) is 96% (active); in assay [5] (setting [8]) it was 98% (active); in assay [5] (at 50.0 µM), 78.5% (active); in assay [6] (setting [7]) it was 91% (active); in assay [6] (setting [8]), 98% (active); in assay [6] (at 50.0 µM), 91.7% (active).
On to `CC(C)(C)NC1=NC(C(F)(F)F)(C(F)(F)F)NC(=O)N1`, for which the growth inhibition in assay [1] (setting [7]) is -19%; in assay [1] (setting [8]) it was 91% (active); in assay [1] (at 50.0 µM) it was 38.9%; in assay [2] (setting [7]), -20%; in assay [2] (setting [8]), 93% (active); in assay [2] (at 50.0 µM) it was 40.8%. Also, the growth inhibition in assay [3] (setting [7]) was -52%; in assay [3] (setting [8]) it was 88% (active); in assay [3] (at 50.0 µM) it was 33.9%; in assay [4] (setting [7]), -21%; in assay [4] (setting [8]) it was 72% (active); in assay [4] (at 50.0 µM), 21.3%. The growth inhibition in assay [5] (setting [7]) was -56%; in assay [5] (setting [8]), 95% (active); in assay [5] (at 50.0 µM), 70.5% (active); in assay [6] (setting [7]), -22%; in assay [6] (setting [8]) it was 92% (active); in assay [6] (at 50.0 µM), 12.4%.
